Results published in the emibetuzumab library of Makowski et al. (2022).
This is one part of the list. The true hit rate is not given.

B1: VH:VL chains; a variant is named by its letters at X, in order (parent)
chain 1: QVQLVQSGAEVKKPGASVKVSCKASGYTFTDYXMHWVRQAPGQGLEWMGXVNPNXXXTTYNQKFEGRVTMTTDTSTSTAYMELRSLRSDDTAVYYCARXNXLDXWGQGTTVTVSS
chain 2: DIQMTQSPSSLSASVGDRVTITCSVSSSVSSIYLHWYQQKPGKAPKLLIYSTSNLASGVPSRFSGSGSGTDFTLTISSLQPEDFATYYCQVYSGYPLTFGGGTKVEIK

Variants of: B1
Test: yeast display scFab, FACS + sequencing
Conditions: with MET
Summary of the method: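 For FACS, yeast displaying a heavy-chain CDR mutant scFab library were labelled with 1 nM HGFR-Fc and anti-Myc (PBSB, 1% milk, 3 h, room temperature), and the top 50% antigen-positive cells were gated. Input and round-3 sorted populations were deep sequenced in two replicates. The binding call was positive for sequences occurring in both antigen-positive samples and negative for sequences occurring only in input.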

| Variant | antigen binding call |
| --- | --- |
| SKKGDFWV | no binding |
| VETEGDWD | no binding |
| VRAETDVY | no binding |
| YRRGSSLV | binds |
| DAEGDAGD | no binding |
| VKGRASAS | no binding |
| VKGRGSGS | binds |
| VKGRGAGS | binds |
| VGGRGDGS | no binding |
| VKGGSFGS | no binding |
| VTEGGDVA | no binding |
| YTTGGDWA | no binding |
| DATGGSVD | no binding |
| DTGGDDGF | no binding |
| YARADDAS | no binding |
| VEGEDAAA | no binding |
| VETGGAVA | no binding |
| VRRGGAAA | binds |
| VRTGGAAA | binds |
| VRRGGSAA | binds |
| VETGGAAA | no binding |
| VEGGGDWA | no binding |
| VEGAASWF | no binding |

| Variant | antigen binding call |
| --- | --- |
| YRKGAASD | binds |
| SRKGAASD | no binding |
| YRKGSASD | binds |
| YRAKSALV | binds |
| VEAGDALV | no binding |
| VRARGALV | binds |
| YTAGSALV | no binding |
| VRAGDALV | no binding |
| YRARGALV | binds |
| VGGTGDVF | no binding |
| DGGADVGA | no binding |
| DKGTDVGA | no binding |
| FRRGSSGD | binds |
| FARGASGV | no binding |
| FRRGSSGS | binds |
| FRRGGSGV | binds |
| FRRGGSGS | binds |
| DAGAAAGD | no binding |
| DKREADVA | no binding |
| FEEEGSAA | no binding |
| VKRGSSAA | binds |
| FRAGGSAA | binds |
| FKKGSSAA | binds |

| Variant | antigen binding call |
| --- | --- |
| FKKGSFGA | no binding |
| FKKGSAVA | binds |
| FKGEDAVA | no binding |
| FKGEGDAA | no binding |
| ATTKSDAA | no binding |
| SREAADWV | no binding |
| DAGGGDVA | no binding |
| DARENAGY | no binding |
| DEGTGALA | no binding |
| FKRKNSAA | no binding |
| FRRGGSAA | binds |
| FKRGSSAA | binds |
| FRRGDSAA | binds |
| FGRGSSWA | no binding |
| FRRGSSAA | binds |
| DGERTAGV | no binding |
| VREEGDGA | no binding |
| VTTGGDGV | no binding |
| YRARGAWY | binds |
| YRAGGDWY | binds |
| YTAGSDWY | no binding |
| YRAGGYWY | binds |
| DRAGDDWY | no binding |

| Variant | antigen binding call |
| --- | --- |
| YRAGGAWY | binds |
| DGGTSYSV | no binding |
| SKEAGYSV | no binding |
| VTGEDDAV | no binding |
| ATGANSLD | no binding |
| YEKGGDVY | no binding |
| YRKGGAWY | binds |
| YRAKGAWY | binds |
| DGGTNDVD | no binding |
| DTKAASWV | no binding |
| VKKGSSLF | binds |
| VKKESSGF | no binding |
| VKGRADSF | no binding |
| YKERGDVF | no binding |
| YKKGSSLF | binds |
| YRKGGAWV | binds |
| YRTADDWV | no binding |
| YRKEAAWV | binds |
| SAEGGSSA | no binding |
| FGAKTASF | no binding |
| YRAETDVA | no binding |
| YRGGSDVA | binds |
| YRAAGDVA | binds |

| Variant | antigen binding call |
| --- | --- |
| VRAGDDVA | no binding |
| YRAGDDVA | binds |
| YTAGSDVA | no binding |
| VRGGSDVA | no binding |
| DRGRSDVA | no binding |
| YAAGGDVA | no binding |
| DAGGGAAV | no binding |
| AGGGNDWV | no binding |
| VAAKNDGA | no binding |
| VAKENAVA | no binding |
| YGKGTSGF | no binding |
| YRKGSSGF | binds |
| YRKGSSLF | binds |
| YTRGASWV | no binding |
| YRGGASWV | binds |
| YETTDSWV | no binding |
| YRGASSWV | binds |
| YTKAASWV | no binding |
| YAEATDLY | no binding |
| VTEGDSGV | no binding |
| VTTGSASF | no binding |
| DTEEGDWV | no binding |
| DRRGDASD | no binding |

| Variant | antigen binding call |
| --- | --- |
| YRRGDASD | binds |
| YTGTSASD | no binding |
| YRGEGASD | binds |
| YRRGSAVD | binds |
| YRRGSASD | binds |
| YTAAADLV | no binding |
| YETEGDVF | no binding |
| YRRGGASD | binds |
| DAGGGAVY | no binding |
| YRKKGDLA | no binding |
| YTGRAALA | no binding |
| YRGRSALA | binds |
| YRGKGSLA | binds |
| YRGKGALA | binds |
| YRKGAALA | binds |
| VTGTGDGV | no binding |
| AETKGAVA | no binding |
| DGGENAGD | no binding |
| VAGGDAVV | no binding |
